# Compound activity from PubChem BioAssay.
# HP1b chromo inh = HP1-beta chromodomain-methylated histone interaction inhibition; P83916; AlphaScreen HP1-beta / biotin-H3K9me3 peptide binding; Potency, µM (top dose mostly 114 µM), inactives show top-dose activity change, negative = inhibition, actives largely listed as inhibitors; actives 0.56% (n = 390,000); AID 540317; also: potency is read from the fitted curve at half-maximal effect; nearly all actives have a fitted effect of over 70% in size
#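 Compound inhibition of the preformed complex between 50 nM HP1-beta and 50 nM biotinylated H3K9me3 peptide was read by AlphaScreen. Buffer was PBS pH 7.4 with 0.01% Tween-20. Incubations ran 30 min at room temperature, with 10 ug/mL donor/acceptor beads.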
# KAT2A inh = GCN5L2 (KAT2A) acetyltransferase inhibition; GCN5L2 HAT assay, ThioGlo1 CoA-SH fluorescence; Potency, µM (doses to about 58.9 µM), inactives show at the top dose activity change, negative = inhibition, usual class: inhibitors; actives 0.21% (n = 390,000); AID 504327; also: potency is read from the fitted curve at half-maximal effect; % is scaled to controls: 0 for no effect and ±100 for the full control effect
#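 GCN5L2 (20 nM) in 50mM HEPES pH 7.5, 0.1mM EDTA, 0.01% Tween-20 preincubated 15 min with compounds at room temperature. Reaction started with H3(1-25) 75uM, acetyl-CoA 70uM, ThioGlo1 50uM; CoA-thiol fluorescence (Ex340/Em540) read at 0 and 20 min.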
# BAZ2B block = blocks human BAZ2B | Q9UIF8 | AlphaScreen BAZ2B-H3K14Ac peptide displacement | Potency, µM (series often up to 114 µM), for the others: at the top dose activity change, negative = inhibition, usual class: inhibitors | actives 4.4% (n = 360,000); also: potency is read from the fitted curve at half-maximal effect; % is scaled to controls: 0 for no effect and ±100 for the full control effect; nearly all actives have a fitted effect of over 60% in size
#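 Complex of BAZ2B and biotin-H3K14Ac (50 nM apiece) forms over 30 min at RT, then faces library compounds up to 110 uM for another 30 min; AlphaScreen beads added, 20 min dark incubation, luminescence read.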
# PLK1 PBD inh = PLK1 (human) polo-box domain binding inhibition; P53350; Potency, µM, for inactives: max response, negative = inhibition, hits mostly inhibitors; actives 2.8% (n = 360,000); Plk1 PBD binding of FITC phosphopeptide, fluorescence polarization; AID 720504; also: potency is read from the fitted curve at half-maximal effect; series mostly up to about 57 µM; % is scaled to controls: 0 for no effect and ±100 for the full control effect; nearly all actives have a fitted effect of over 65% in size
# JMJD2A Tudor inh = blocks the human JMJD2A Tudor domain | AID 504339 | AlphaScreen JMJD2A-Tudor / H3K4me3 peptide binding | Potency, µM (titrated, usually from 114 µM), without a hit: at the highest dose activity change, negative = inhibition, usual class: inhibitors | O75164 | actives 4.4% (n = 390,000); also: potency is read from the fitted curve at half-maximal effect; % is scaled to controls: 0 for no effect and ±100 for the full control effect; nearly all actives have a fitted effect of over 50% in size
# Target sequence (O75164 whole entry, looked up, the tested form may be a part): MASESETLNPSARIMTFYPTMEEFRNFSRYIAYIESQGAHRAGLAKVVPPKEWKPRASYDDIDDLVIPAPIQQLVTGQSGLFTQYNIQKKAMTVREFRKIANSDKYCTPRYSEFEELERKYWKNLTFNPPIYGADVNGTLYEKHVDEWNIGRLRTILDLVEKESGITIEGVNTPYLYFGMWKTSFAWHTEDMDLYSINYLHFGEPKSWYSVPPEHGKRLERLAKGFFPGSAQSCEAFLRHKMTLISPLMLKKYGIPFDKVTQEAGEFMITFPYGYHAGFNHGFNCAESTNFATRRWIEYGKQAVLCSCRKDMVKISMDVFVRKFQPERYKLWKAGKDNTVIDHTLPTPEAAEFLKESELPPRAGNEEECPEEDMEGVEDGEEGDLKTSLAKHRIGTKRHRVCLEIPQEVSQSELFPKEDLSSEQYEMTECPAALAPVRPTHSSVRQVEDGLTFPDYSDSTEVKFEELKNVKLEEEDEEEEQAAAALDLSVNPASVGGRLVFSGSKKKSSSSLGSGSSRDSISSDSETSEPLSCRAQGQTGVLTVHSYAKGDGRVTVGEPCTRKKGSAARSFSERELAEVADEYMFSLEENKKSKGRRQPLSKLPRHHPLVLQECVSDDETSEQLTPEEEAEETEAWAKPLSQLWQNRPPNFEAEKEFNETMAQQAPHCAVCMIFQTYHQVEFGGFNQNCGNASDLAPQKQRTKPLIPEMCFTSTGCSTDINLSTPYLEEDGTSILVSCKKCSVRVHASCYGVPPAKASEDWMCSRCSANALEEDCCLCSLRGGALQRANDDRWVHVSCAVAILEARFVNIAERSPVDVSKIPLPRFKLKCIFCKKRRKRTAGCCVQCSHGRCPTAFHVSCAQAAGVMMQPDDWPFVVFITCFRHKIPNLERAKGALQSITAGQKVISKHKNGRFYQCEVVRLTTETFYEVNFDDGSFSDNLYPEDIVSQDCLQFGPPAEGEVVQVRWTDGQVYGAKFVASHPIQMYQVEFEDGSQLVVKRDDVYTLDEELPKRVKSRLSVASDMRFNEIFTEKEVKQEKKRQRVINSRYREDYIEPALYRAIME
# PI5P4Ka inh = inhibitors of human PI5P4K alpha. PI5P4Kalpha enzyme, ADP-Glo luminescence, 60 min; hits give low values. max response, %. actives 1.2% (n = 330,000); active = max response of -50% or lower; inconclusive = between -30% and -50%; inactive = -30% or higher; also: value at the top dose of about 77 µM; % is scaled to controls: 0 for no effect and ±100 for the full control effect
#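 qHTS, 1536-well: enzyme/substrate mix, compound by pin tool, 5 microM ATP final; RT 60 min; ADP-Glo reagents 1 (45 min) then 2 (30 min); luminescence.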
# * = called active by the depositor; ? = inconclusive; . = no result given; [ ] = dose if it differs, or a comment. In the library only some 7% were active in any assay of this set; here they are far more common. Unless noted, calls follow the shape of the dose curve; as a rule, active = well fitted curve in the direction sought with a large enough effect; inconclusive = small, poorly fitted or top-dose-only effect, or another doubt; inactive = no such curve, though single readings can be large; an effect the other way counts as inactive or inconclusive.
SMILES,HP1b chromo inh,KAT2A inh,BAZ2B block,PLK1 PBD inh,JMJD2A Tudor inh,PI5P4Ka inh
COC(=O)C1=COC(C)C2CN3CCc4c([nH]c5cc(OC)c(OC)cc45)C3CC12 (stereo not drawn),?,-1%,50µM*,-18%,25µM*,0
O=C(Cn1cc([N+](=O)[O-])ccc1=O)N1CCCc2ccccc21,-2%,-18%,2%,-4%,-19%,-11
COc1cccc(NC(=S)NCCc2ccccn2)c1,21%,8%,56µM*,-10%,-14%,0
Cc1cc(/C=C2\C(=O)NN(c3ccccc3)C2=O)c(C)n1-c1ccccc1O,36%,?,-1%,-4%,-6%,-16
O=[N+]([O-])c1cc(/C=N\Nc2nc(-c3ccccc3)cs2)ccc1O,?,?,13µM*,?,?,-63*
CCOC(=O)c1cnc2ccc(C)cc2c1Nc1ccc(N(CC)CC)cc1,10µM*,-9%,3.5µM*,.,13µM*,.
Cc1cc(NC(=O)CCCC(=O)NCc2ccccc2)no1,10%,7%,-22%,-9%,-1%,-5
COc1ccc(NC(=O)CNc2ccc(OC)c(S(=O)(=O)N3CCOCC3)c2)cc1,.,.,.,0%,.,1
O=c1cc(-c2ccccc2)ss1,?,.,.,12µM*,-14%,-16
Cc1cc(C)n2nc(-c3cccc(Br)c3)cc2n1,57%,-7%,46%,-7%,23%,17
Fc1cccc(Cc2c(-c3ccco3)nc3c(Cl)cc(C(F)(F)F)cn23)c1,.,.,.,12µM*,.,?
COc1ccc(N2C(=O)CN=C2Nc2nc(C)cc(C)n2)cc1OC,1%,-13%,?,-9%,79µM*,.
COc1ccc(CCNC(=O)C(C)n2c(=O)cc(C(F)(F)F)c3c(C)nn(C)c32)cc1OC (stereo not drawn),11%,-6%,-3%,.,-17%,.
O=C(O)c1cccc(N2C(=S)N=C(Nc3ccccc3)C23CCCCC3)c1,37%,8%,-8%,-1%,4%,-2
COc1ccccc1NOC(=O)CCOc1ccccc1,179%,.,.,0%,122%,-4
CC1CCC2C(=O)N(c3ccc(NC4CCN(Cc5ccccc5)CC4)c([N+](=O)[O-])c3)C(=O)C2C1 (stereo not drawn),?,-4%,35µM*,8%,32µM*,9
O=C(O)CCSc1ncnc2sc(-c3ccccc3)cc12,33%,-10%,-14%,17µM*,-19%,-23
CC(=O)Oc1ccc2nc(-c3ccco3)oc(=O)c2c1,21%,-9%,-24%,27µM*,28µM*,?
CCOc1ccc(N=Nc2c(N)[nH][nH]c2=O)cc1,-25%,-5%,?,-1%,79µM*,-2
CC[C@H]1C=C[C@@H](C(C(=O)OC)C(=O)OC)CN1C(C)=O,43%,.,.,27µM*,?,?
Cc1ccc(NCCC(=O)c2cccc([N+](=O)[O-])c2)c(C)c1,?,-7%,28µM*,?,32µM*,.
COc1cccc(NC(=O)CCc2nnc3ccc(N4CCN(c5cccc(OC)c5)CC4)nn23)c1,-4%,1%,1%,6µM*,?,-5
COCCCNC(=O)c1oc2ccc(S(=O)(=O)N3CCOCC3)cc2c1C,-8%,-1%,1%,?,89µM*,2
O=C(Nc1ccc(F)c(Cl)c1)C1Cc2ccccc2CN1S(=O)(=O)c1ccc(F)cc1 (stereo not drawn),26%,-11%,?,.,-13%,.
CCOc1ccc(N2C(=O)S/C(=C\c3ccc(O)c(OCC)c3)C2=O)cc1,43%,-1%,-27%,1%,-25%,3
SMILES,HP1b chromo inh,KAT2A inh,BAZ2B block,PLK1 PBD inh,JMJD2A Tudor inh,PI5P4Ka inh
Cc1[nH]c(=O)[nH]c(=O)c1Sc1ccccc1[N+](=O)[O-],32%,-5%,-6%,21µM*,-12%,-10
O=S(=O)(Cc1ccccc1)N1CCN(Cc2ccc(F)cc2Cl)CC1,20%,-19%,-3%,-14%,3%,13
O=C(CN1CCN(CC(=O)c2ccccc2)CC1)c1ccccc1,26%[57 µM],.,.,-22%,-21%,-3
CCN(CC)c1ccc(/C=N/N(c2ccccc2)c2ccccc2)c(O)c1,?,33%,10µM*,-12%,8.9µM*,2
O=C(CSc1ccc(Br)cc1)NC1CCCCCC1,58%,-2%,.,?,11%,6
C[C@@H]1CN([C@H](C)CO)S(=O)(=O)c2ccc(C3=CCCCC3)cc2O[C@H]1CN(C)C(=O)Cc1cccnc1,.,.,.,-8%,.,5
CCOc1ccccc1N1CCN(Cc2cnc(-c3ccccc3)[nH]2)CC1,-15%,-1%,?,1%,-34%,-7
COCCNC(=O)c1onc(CSc2ccc(Cl)cc2)c1C(=O)O,34%,-17%,-32%,-10%,-10%,?
CC1(C(=O)Nc2cccc(OC(F)(F)F)c2)Cc2c(-c3ccc4c(c3)OCO4)ccnc2O1 (stereo not drawn),.,.,.,5%,.,5
COc1ccc(N2CCN(c3nc(NCCc4ccc(OC)c(OC)c4)nc(OC)n3)CC2)cc1,?,.,40µM*,-5%,25µM*,.
CCCc1c(O)nc(SCC(=O)O)[nH]c1=O,35%,-11%,-32%,19µM*,?,?
CC(=O)Nc1ccc(Nc2nc(Nc3ccc(Cl)cc3)nc(N3CCOCC3)n2)cc1,3%[57 µM],.,.,.,-14%[57.1 µM],.
CCOC(=O)/C=C1\SCC(=O)N1CC(=O)c1ccc[nH]1,21%,-4%,-33%,-1%,-30%,-53*
COc1cc(C)c(NC(=O)c2cccc(S(=O)(=O)N3CCCC3)c2)cc1OC,27%[57 µM],-7%,.,-2%,-14%,0
O=C(COC(=O)c1ccncc1)Nc1cccc(Cl)c1,-20%,1%,-24%,21µM*,-11%[11.4 µM],-28
Cc1cccc(-c2nc(C#N)c(NCc3ccco3)o2)c1,13%,-9%,50µM*,-1%,-22%,2
CC(C)c1ccc(NC(=O)CN2CCN(C(=O)C3CCCO3)CC2)cc1 (stereo not drawn),15%,-11%,-1%,-10%,-14%,5
CC(C)c1ccc(NS(=O)(=O)c2cccc3cccnc23)cc1,29%,-7%,4%,-2%,-8%,-1
Nc1ccccc1NC1CCCCC1,?,-4%,32µM*,-1%,56µM*,-9
O=C(CN1C(=O)NC2(CCCC2)C1=O)NCc1cccc(Cl)c1,21%[57 µM],4%,.,-6%,-1%,2
O=C(/C=C/c1cccc(Cl)c1)c1ccc([N+](=O)[O-])o1,-11%,?,10µM*,6.7µM*,?,-51*
